PAFAH1B2 FP inh – PAFAH1B2 (human) inhibition; P68402; recombinant PAFAH1B2, FP-rhodamine activity probe, fluorescence polarization; inhibition, % at 3.39 µM; 1.2% of 340,000 active; AID 492953;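 active means inhibition above the mean of all tested compounds plus 3 SD, cut at about 24% in these data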
Target sequence (P68402 whole entry, looked up): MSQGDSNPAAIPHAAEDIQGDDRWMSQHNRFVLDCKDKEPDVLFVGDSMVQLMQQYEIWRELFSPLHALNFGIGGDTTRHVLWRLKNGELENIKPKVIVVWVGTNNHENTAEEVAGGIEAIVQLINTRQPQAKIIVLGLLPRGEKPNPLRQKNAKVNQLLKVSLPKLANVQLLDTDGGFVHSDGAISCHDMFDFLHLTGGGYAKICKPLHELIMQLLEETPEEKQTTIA
pPAFAH inh – pPAFAH (human) enzyme inhibition | Q13093 | 1.5% of 330,000 active | recombinant pPAFAH, FP-rhodamine probe fluorescence polarization | inhibition, % at 3.39 µM | AID 463082;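 active means inhibition above the mean inhibition across the screen plus 3 SD, cut at about 25% in these data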;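 further: inhibitors block binding of the rhodamine activity-based probe so polarization drops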
Target sequence (Q13093 whole entry, looked up): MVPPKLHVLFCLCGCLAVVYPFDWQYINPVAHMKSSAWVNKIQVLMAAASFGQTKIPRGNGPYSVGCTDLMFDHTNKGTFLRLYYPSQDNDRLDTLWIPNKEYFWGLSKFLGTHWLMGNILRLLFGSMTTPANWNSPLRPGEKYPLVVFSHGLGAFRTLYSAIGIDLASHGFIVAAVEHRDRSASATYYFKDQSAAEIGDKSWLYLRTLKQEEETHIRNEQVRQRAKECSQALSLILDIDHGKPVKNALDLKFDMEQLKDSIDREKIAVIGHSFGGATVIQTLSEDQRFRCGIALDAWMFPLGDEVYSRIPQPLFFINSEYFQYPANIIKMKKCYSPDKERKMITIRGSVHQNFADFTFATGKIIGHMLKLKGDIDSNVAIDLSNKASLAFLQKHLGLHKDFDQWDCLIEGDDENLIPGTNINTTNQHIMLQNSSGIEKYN
PAFAH1B3 FP inh – blocks human PAF acetylhydrolase 1B catalytic subunit 3. inhibition, % at 3.39 µM. Q15102. 0.28% of 340,000 active. recombinant PAFAH1B3, FP-rhodamine probe, fluorescence polarization;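 active means inhibition above the screen-wide average of all tested compounds plus 3 SD, cut at about 25% in these data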
Pemphigus Ab inh – human desmoglein-3 autoantibody binding inhibition; P32926; DSG3-coupled beads, scFv-anti-DSG3-GFP binding, flow cytometry; hits give low values; binding (percent of control), % at 10 µM; 0.48% of 310,000 active;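 active means binding more than 3 SD below its plate's average and above zero; inconclusive means below that plate limit but binding exactly zero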;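 further: hits lower antibody fragment binding to DSG3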
PAFAH2 inh – inhibitors of human PAFAH2. Q99487. recombinant PAFAH2, FP-rhodamine activity probe, fluorescence polarization. inhibition, % at 3.39 µM. 0.99% of 340,000 active;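 active means inhibition above the mean over all tested compounds plus 3 SD, cut at about 30% in these data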;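 further: inhibitors block probe labeling of enzyme so polarization drops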
M18AAP inhibitor – PfM18AAP enzyme inhibition; inhibition, % at 7.35 µM; 1.2% of 290,000 active; recombinant PfM18AAP, H-Glu-NHMec fluorogenic cleavage;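 active means inhibition above the campaign mean inhibition over all tested compounds plus 3 SD, cut at about 28% in these data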
Of the large screens only hits and unclear results are named; the others gave an inactive call. Rows were chosen to be rich in hits. Some 3.8% of all compounds tested hit in one or more screens of this group.

CC(=O)Nc1cccc(C(=O)NNC(=O)c2n[nH]c(=O)c3ccccc23)c1	none (no result: M18AAP inhibitor)
Cc1ccc2c(CC(=O)NCc3ccc4c(c3)OCO4)coc2c1	none
Cc1nnc(NC(=O)CCSc2ccccc2)s1	PAFAH1B2 FP inh 27
O=c1[nH]nc(SC2CCCCC2)c(=O)[nH]1	none (no result: pPAFAH inh, M18AAP inhibitor)
CC(=O)Nc1ccc(NC(=O)CCn2c(=O)oc3ccccc32)cc1	pPAFAH inh 26.0
Cn1nc(NC(=O)CC(C)(C)CC(=O)O)c2ccccc21	none (no result: PAFAH1B2 FP inh, PAFAH1B3 FP inh, PAFAH2 inh)
COc1ccc2cc(-c3cc(C(=O)OCC(=O)NC4CCS(=O)(=O)C4)c4ccccc4n3)ccc2c1 (stereo unspecified)	Pemphigus Ab inh 4.6
COc1cc(/C=N/N(c2ccccc2)c2ccccc2)ccc1O	pPAFAH inh 26.5
COc1ccc2c(c1)O[C@@H](c1cccc(C(F)(F)F)c1)[C@H](O)C2=O	PAFAH2 inh 71.5
CC(=O)N1Cc2ccccc2CC1C(=O)OCC(=O)c1c(N)n(C)c(=O)n(C)c1=O (stereo unspecified)	none (no result: pPAFAH inh, M18AAP inhibitor)
Cc1cc(C(=O)CSc2cccc[n+]2[O-])c(C)n1-c1ccc(OC(F)F)cc1	pPAFAH inh 30.6
COc1ccccc1NS(=O)(=O)c1ccc(C)c(C(=O)NC2CCN(Cc3ccccc3)CC2)c1	none (no result: pPAFAH inh, M18AAP inhibitor)
COc1ccccc1CCc1nnc(CCC(=O)NC(C)Cc2ccsc2)o1 (stereo unspecified)	Pemphigus Ab inh 8.6
CSc1nc2ccc(NC(=O)c3cccs3)cc2s1	Pemphigus Ab inh 28.3 (no result: M18AAP inhibitor)
COc1ccc(NS(=O)(=O)c2cccc(C(=O)N3CCCCCCC3)c2)cc1	pPAFAH inh 34 (no result: Pemphigus Ab inh, M18AAP inhibitor)
O=C(CSc1n[nH]c(=O)[nH]c1=O)c1ccc(Cl)cc1Cl	PAFAH1B2 FP inh 29.7
O=C(COc1ccc(Cl)cc1)NNC(=O)c1ccc2c(=O)n3c(nc2c1)CCC3	none (no result: M18AAP inhibitor)
COc1ccc2c3c(ccc2c1)C(=O)/C(=C/O)CC3	none (no result: pPAFAH inh, Pemphigus Ab inh, M18AAP inhibitor)
O=C(CSc1nc(-c2ccccc2)c(-c2ccccc2)o1)NCCCO	none
O=C(NNc1cccc(Cl)n1)C1CC1	none
COc1cccc(/C=N/Nc2nn3cnnc3c3ccccc23)c1O	M18AAP inhibitor 31
O=[N+]([O-])c1ccc(Cl)c(/C=N/NC(=S)Nc2ccccc2)c1	Pemphigus Ab inh 83.6
C=CCn1c(O)c(C2=c3ccccc3=NC2=O)s/c1=N/c1nccs1	Pemphigus Ab inh 80.8
O=C(CCSc1ccc(Cl)cc1)NN=C1CCCCCC1	PAFAH1B2 FP inh 24.5
Cc1ccc(C(=O)N/C(=C/c2ccco2)C(=O)Nc2cccc(C(=O)O)c2)cc1	M18AAP inhibitor 30.2 (no result: PAFAH1B2 FP inh, PAFAH1B3 FP inh, Pemphigus Ab inh, PAFAH2 inh)
CC(C)C#Cc1cnc2c(c1)C(=O)N([C@H](C)CO)C[C@@H](C)[C@H](CN(C)C(=O)Nc1ccccc1F)O2	none (no result: PAFAH1B2 FP inh, pPAFAH inh, PAFAH1B3 FP inh, PAFAH2 inh, M18AAP inhibitor)
O=C(/C=C/c1ccc([N+](=O)[O-])cc1)OCC(=O)N1CCCC1	Pemphigus Ab inh 77.3 (no result: M18AAP inhibitor)
Cc1cc(C)c2c(=O)n(CC(=O)Nc3cccc(F)c3)sc2n1	M18AAP inhibitor 65.4
O=C(Nc1cccnc1)c1ccc(S(=O)(=O)c2ccc(Cl)cc2)cc1	PAFAH1B2 FP inh 27.4
O=Cc1ccc(N2N=C(c3ccccc3)CC2c2ccccc2)cc1 (stereo unspecified)	pPAFAH inh 30.4, Pemphigus Ab inh inconclusive
CN1C(=O)c2ccccc2CC12c1ccccc1C(=O)N2C (stereo unspecified)	none (no result: PAFAH1B2 FP inh, pPAFAH inh, PAFAH1B3 FP inh, PAFAH2 inh, M18AAP inhibitor)
CCCCN(C(=O)COC(=O)CSc1cc(C)c2ccccc2n1)c1c(N)n(CCC)c(=O)[nH]c1=O	none
CC(NC(=O)COC(=O)c1ccc(OCC2CCCO2)cc1)c1ccccc1Cl (stereo unspecified)	pPAFAH inh 25, PAFAH2 inh 88 (no result: Pemphigus Ab inh, M18AAP inhibitor)
CNC(=O)CSc1nnc(-c2ccccc2F)n1CCc1ccccc1	none
CCOC(=O)c1[nH]cnc1C(=O)NC1CCN(C(=O)OC(C)(C)C)CC1	none (no result: M18AAP inhibitor)
O=C(CNC(=O)c1cccs1)c1ccc([N+](=O)[O-])cc1	none
CCc1cc2c(cc3c(=O)n(CC(=O)NCCCN4CCCCCC4)nc(CC)n32)s1	none
CCCCc1n[nH]c(=S)n1Cc1ccc(Cl)cc1	PAFAH1B2 FP inh 27
COC(=O)c1scc(C)c1N/N=C(\C)c1ccc(F)cc1	Pemphigus Ab inh -27.8
CNNC(=S)Nc1cccc(C(F)(F)F)c1	M18AAP inhibitor 29 (no result: PAFAH1B2 FP inh, PAFAH1B3 FP inh, PAFAH2 inh)
COc1ccc(NS(=O)(=O)c2cccc(-c3n[nH]c(=S)n3Cc3ccccc3)c2)cc1	pPAFAH inh 27
CCOc1ccccc1CNC(=O)c1ccc2c(c1)N(CC)CCS2	none
O=C(COC(=O)c1ccc(S(=O)(=O)N2CCCCC2)cc1)NCc1ccco1	none
COc1ccc(NS(=O)(=O)c2ccc(C)c(C(=O)NC3CCN(Cc4ccccc4)CC3)c2)cc1	pPAFAH inh 26
COc1ccccc1C(=O)ON=C1c2ccccc2-c2ccccc21	pPAFAH inh 29, PAFAH2 inh 57
CCOC(=O)c1c(N)nn(C(=O)C(C)(C)C)c1-c1ccccc1	Pemphigus Ab inh 92
Cc1c(Cl)cccc1NC(=S)C(=C([O-])c1ccc(Cl)s1)[n+]1ccccc1	none (no result: pPAFAH inh, Pemphigus Ab inh, M18AAP inhibitor)
CC(C)(C)c1ccc(-n2ncc3c2CCCC3NC(=O)CCCn2cncn2)cc1 (stereo unspecified)	none (no result: pPAFAH inh)
O=C(Cc1ccsc1)NNC(=O)c1ccccc1Cl	none (no result: M18AAP inhibitor)
CC1CC(=O)Nc2ccccc2N1C(=O)COc1ccccc1C(N)=O (stereo unspecified)	none (no result: PAFAH1B2 FP inh, pPAFAH inh, PAFAH1B3 FP inh, PAFAH2 inh, M18AAP inhibitor)
CCOc1ccc(NC(=O)COC(=O)c2c[nH]c3ccccc23)cc1	none (no result: PAFAH1B2 FP inh, pPAFAH inh, PAFAH1B3 FP inh, PAFAH2 inh, M18AAP inhibitor)
C=CC(=O)Nc1cccc(N(C)c2ccnc(Nc3ccc(N4CCN(C)CC4)cc3)n2)c1	none (no result: pPAFAH inh, M18AAP inhibitor)
Cc1ccc(OCCNS(=O)(=O)c2ccc(Cl)cc2)cc1	PAFAH1B2 FP inh 24 (no result: M18AAP inhibitor)
COc1ccc(CCNC(=O)CNCC2CCCCC2)cc1OC	none
CCC(C)N(C)C(=O)c1cc2ccccc2c(-c2ccccc2Cl)n1 (stereo unspecified)	Pemphigus Ab inh 20
COC(=O)C(C)Sc1nc(NCc2ccccc2)nc(N(C)C)n1 (stereo unspecified)	Pemphigus Ab inh 83.9
CCOC(=O)c1nc2ccc(C)cc2c2c1C1CC(c3c(Cl)cccc31)N2C(=O)OCc1ccccc1 (stereo unspecified)	none (no result: PAFAH1B2 FP inh, pPAFAH inh, PAFAH1B3 FP inh, PAFAH2 inh, M18AAP inhibitor)
Cc1ccc(CNC(=O)CCn2cc(-c3ccc(C)cc3)nc2-c2ccncc2)cc1	none (no result: Pemphigus Ab inh)
CCOC(=O)c1nn(-c2ccc(F)cc2)c(=O)cc1OCC(=O)Nc1ccc(OCC)cc1	none (no result: M18AAP inhibitor)
O=C(Nc1ccccc1C(=O)N1CCCCC1)c1ccccc1C(F)(F)F	none
O=c1c2ccccc2nc(N/N=C/c2c(O)ccc3ccccc23)n1O	pPAFAH inh 34, M18AAP inhibitor 30
Cc1ccc(NC(=O)O/N=C/c2ccc(Br)cc2)cc1	PAFAH1B2 FP inh 57.5
C=CCOc1ccccc1C(=O)/C=C1/C(=O)Nc2ccccc21	M18AAP inhibitor 31

Source: PubChem BioAssay
